We go through 13 molecules from PubChem BioAssay (NCATS).

Records with an inconclusive call do not appear. The source made the active and inactive calls. The call rests on the fitted dose curve; in most records, active means well fitted inhibition curve with a large enough effect; inconclusive means small, poorly fitted or top-dose-only effect; inactive means no such curve, though single readings can be large or run the other way.
Potency means the concentration at half of the fitted maximal effect.

The nature of this experiment: qHTS to identify inhibitors of the type 1 interferon - major histocompatibility complex class I in skeletal muscle: primary screen against the NCATS Mechanism Interrogation Plate v5.0 (MIPE) Libary (AID 1347411). Further: nearly all actives have a fitted effect of over 65% in size.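 On activity change, negative = inhibition: plate controls were vehicle for no effect and reference inhibitor for full effect.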 The settings on record: iHSKM cells + IFN-b, HiBiT-tagged MHC-I luminescence, 24 h; series mostly up to 45.8 µM; activity change, negative = inhibition: at the top concentration. The method, boiled down: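 Immortalized human myoblasts (C25cl48) with HiBit knocked into endogenous HLA-B*08:01 were stimulated with 4 ng/ml IFN-beta and given compounds in 11-point 1:3 titration from 46 uM. After 24 h at 37 C, lytic HiBiT luminescence was read.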
In general terms: In qHTS, concentration-response curves come from the screen itself.
For the molecule `CCc1cc2c(cc1N1CCC(N3CCOCC3)CC1)C(C)(C)c1[nH]c3cc(C#N)ccc3c1C2=O`, the “activity change, negative = inhibition” value was -18.9% [at 15.5 µM] (inactive).
The same measure, in the same setting: for `COc1ccc(C(=O)CC2(O)C(=O)Nc3c(Cl)ccc(Cl)c32)cc1` (stereo not drawn) the value was -32.8% (inactive).
As for `C=CC(=O)Nc1cc2c(Nc3ccc(F)c(Cl)c3)ncnc2cc1C#CC(C)(C)N1CCN(C)CC1`, the Potency was 8.29 µM (active).
For `CC(=O)OCC(=O)[C@@]1(O)[C@H](C)C[C@H]2[C@@H]3C=C(C)C4=Cc5c(cnn5-c5ccccc5)C[C@]4(C)[C@@H]3[C@@H](O)C[C@@]21C`, the “activity change, negative = inhibition” value is 3.21% (inactive).
On to `Nc1ncnc2c1c(-c1cnc3[nH]ccc3c1)nn2C1CCCC1`, for which the Potency is 0.829 µM (active).
Consider `CN1CC[C@@H](c2c(O)cc(O)c3c(=O)cc(-c4ccccc4Cl)oc23)[C@@H](O)C1`, for which the Potency is 0.739 µM (active).
Still for that read-out and setting: with `CN(C)CCCN=c1c2ccccc2n(C)c2[nH]c(=O)n(C)c(=O)c12` the figure was 16.5 µM (active); with `O=C(NC1CCNCC1)c1[nH]ncc1NC(=O)c1c(Cl)cccc1Cl`, 0.262 µM (active).
As for `O=C(O)c1ccc2c(c1)nc(Nc1cccc(Cl)c1)c1ccncc12`, the Potency was 16.5 µM (active).
Take `CC1(C)CCC(c2ccc(Cl)cc2)=C(CN2CCN(c3ccc(C(=O)NS(=O)(=O)c4ccc(N[C@H](CCN5CCOCC5)CSc5ccccc5)c(S(=O)(=O)C(F)(F)F)c4)cc3)CC2)C1`: the “activity change, negative = inhibition” value was -28.2% (inactive).
In the case of `Cc1cc(Nc2cc(NC(=O)c3c(Cl)cccc3Cl)ccn2)nc(N)n1`, the Potency was 4.66 µM (active).
On to `CCN1CCN(CC(=O)Nc2ccc(-c3cccc4c(=O)cc(N5CCOCC5)oc34)c3sc4ccccc4c23)CC1`, for which the “activity change, negative = inhibition” value was 4.22% [at 15.5 µM] (inactive).
In the case of `CC[C@@H]1C(=O)N(C)c2cnc(Nc3ccc(C(=O)NC4CCN(C)CC4)cc3OC)nc2N1C1CCCC1`, the Potency was 16.5 µM (active).
